Assay [1] in a line: AP1 Signaling Pathway (AID 357; active means well fitted curve in either direction with a large enough effect, not every such curve was filed as active; further: on the % scale 0 is the no-effect control and ±100 the full control effect). The settings on record: ME-180 AP-1-bla reporter, EGF-induced, beta-lactamase ratio, 5 h; at 7.69 µM (top of the series) unless noted. In outline: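 ME-180 cells with beta-lactamase reporter under AP-1 response element, stimulated with EC50 EGF; compounds tested in titration series, 5 h at 37 °C. CCF4 substrate added 2.5 h at room temperature; 460/530 nm emission ratio gave %activity and AC50.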

In assay [2] the target is Cytochrome P450 1A2 (Homo sapiens) (UniProt P05177). Nature of the assay: p450-cyp1a2 (AID 410; calls by dose curve; further: potency means the concentration at half of the fitted maximal effect;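 on activity change, negative = inhibition: -100% = full effect of reference inhibitor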). The settings on record: recombinant CYP1A2, luciferin-ME demethylation, luminescence; series mostly up to 57 µM. The essentials:
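Inhibition was calculated relative to 57 uM furafylline (full inhibition). The reaction used human CYP1A2 at 20nM with Luciferin-ME at its Km, 100uM, driven by an NADPH-regenerating system for 60 min at room temperature.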

Assay [3] can be described thus: NFAT Signaling Pathway (AID 444; active means well fitted curve in either direction with a large enough effect, not every such curve was filed as active;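 further: carbachol stimulus at about its EC50 of 1 µM final; on the % scale 0 is the no-effect control and ±100 the full control effect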). The following applies: Jurkat NFAT-bla M1, carbachol, beta-lactamase ratio, 5 h; at 7.69 µM (top of the series) unless noted. The essentials:
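Read-out: CCF4 FRET ratio (460 nm/530 nm) after 1 h RT dye loading, used for %activity and AC50 from titration series. Cells: Jurkat NFAT-β-lactamase/M1 line, treated with compound plus 1 uM carbachol for 5 h, 37 °C.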

A short description of assay [4]: Stat Signaling Pathway (AID 446; active means well fitted curve in either direction with a large enough effect, not every such curve was filed as active;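 further: ME-180 cervical cancer cells given 40 pM IL-6 alongside compound; SIE-controlled beta-lactamase reporter measured as 460/530 nm FRET emission ratio; on the % scale 0 is the no-effect control and ±100 the full control effect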). The following applies: ME-180 SIE beta-lactamase reporter, IL-6 stimulated, 5 h; at 7.69 µM (top of the series) unless noted. The essentials: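 ME-180 cells carrying a SIE-driven beta-lactamase reporter are stimulated with 40 pM IL-6 for 5 h at 37C in the presence of compound. The 460/530 nm FRET substrate ratio is read after 2.5 h at RT. Data are normalised to 300 pM IL-6 and to 125 nM JAK inhibitor controls.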

Assay [5] addresses Glucocorticoid receptor (Homo sapiens) (UniProt P04150). Description: GR-EFC Redistribution (AID 451; calls by dose curve; further: potency means the concentration at half of the fitted maximal effect). The settings on record: CHO-K1 GR-EFC translocation, beta-gal luminescence, 2 h. In outline:
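Translocation of GR-ED fusion to nuclear EA restores b-gal, read by luminescence after 1 h room-temperature detection. Engineered CHO-K1 biosensor cells, 1,000/well, exposed 2 h at 37 C to titrations up to 46 uM final.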

Assay [6] addresses Mitogen-activated protein kinase 10 (Mus musculus) (UniProt Q61831). Nature of the assay: JNK3 AlphaScreen Assay (AID 530; active means well fitted curve in either direction with a large enough effect, not every such curve was filed as active;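 further: kinase came from lysate of stimulated human HepG2 cells; signal reports phosphorylation of biotinylated GST-cJun 1-79 at Ser73 with 10 µM ATP; on the % scale 0 is the no-effect control and ±100 the full control effect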). The following applies: JNK3 lysate, c-Jun phosphorylation; series mostly up to 57.1 µM. In outline: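 Room-temperature AlphaScreen kinase assay; pre-activated HepG2 lysate as JNK3 source, biotin-GST-cJun(1-79) substrate, 10 uM ATP, compound 15 min preincubation.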
(In general: Bead proximity is the source of the signal in Alpha formats.)

The target in assay [7] is 3',5'-cyclic-AMP phosphodiesterase 4B (Homo sapiens) (UniProt Q07343). Nature of the assay: qHTS Assay for Inhibitors of PDE-IV (AID 607; active means well fitted activation curve with a large enough effect in the main read-out, with a control signal flat, not every such curve was filed as active; further: % of control where 0% means no effect). The settings on record: HEK293 ACTOne CNG channel cells, membrane potential fluorescence; series mostly up to 22.9 µM. The essentials:
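HEK293 ACTOne cells with CNG channel (1000/well), endogenous PDE4; membrane potential dye, compounds up to 22.9 uM final. Fluorescence Ex 535/Em 590; RO 20-1724 (100 uM final) as reference.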
(In general: In qHTS, concentration-response curves come from the screen itself.)

Assay [8] concerns the target Cytochrome P450 3A4 (Homo sapiens) (UniProt P08684). Description: qHTS Assay for Activators of Cytochrome P450 3A4 (AID 885). Further: nearly all actives have a fitted effect of over 65% in size. The settings on record: recombinant CYP3A4, Luciferin-PPXE luminescence, 60 min; series mostly up to 57.1 µM. The essentials: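 Human CYP3A4 (20 nM) with Luciferin-PPXE at 25 uM (its KM) in 200 mM KPO4; 10 min compound preincubation, then NADPH regeneration and 60 min reaction at RT. Luciferin read by luminescence; normalized to 57 uM ketoconazole full inhibition.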

Assay [9] is described as follows: qHTS Assay for Lipid Storage Modulators (AID 1519; calls by dose curve). The settings on record: Drosophila S3 cells, BODIPY lipid droplet/cell ratio, laser cytometry, cells loaded with oleic acid; for activity change, negative = inhibition: at 57.5 µM (top of the series). The essentials: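 Cells seeded at 5,000 per well were treated with compounds over a concentration series and loaded with oleic acid (400 uM, as added). Lipid droplet fluorescence (488 nm excitation, 500-530 nm channel) was read by laser-scanning cytometry and normalized to 20 uM Triacsin C.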

The target in assay [10] is Dual specificity protein kinase CLK4 (Homo sapiens) (UniProt Q9HAZ1). Nature of the assay: qHTS Assay for Inhibitors of CDC-like Kinase 4 (Kinase-Glo Assay) (AID 1770). Further: nearly all actives have a fitted effect of over 65% in size. Further: potency means the concentration at half of the fitted maximal effect. The settings on record: recombinant Clk4, Kinase-Glo ATP depletion luminescence; series mostly up to 66.7 µM. The essentials:
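Readout: Kinase-Glo luminescence from ATP left after a 4.5 h room-temperature reaction of 25 nM Clk4 with 100 uM RS peptide and 1 uM ATP (final). Buffer: 25 mM Tris pH 7.5, 10 mM MgCl2.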

For assay [11] the target is unchanged. Nature of the assay: qHTS Assay for Inhibitors of CDC-like Kinase 4 (ADP-Glo Assay) (AID 1771). Further: nearly all actives have a fitted effect of over 70% in size. Further: potency means the concentration at half of the fitted maximal effect. The settings on record: recombinant CLK4, ADP-Glo luminescence; series mostly up to 80 µM. In outline: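 Kinase reaction: Clk4 at 25 nM, RS repeat peptide substrate at 100 uM, ATP at 1 uM, 1 hr, room temperature. Product ADP detected as luciferase signal via ADP-Glo.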

Assay [12] deals with Ubiquitin carboxyl-terminal hydrolase 1 (Homo sapiens) (UniProt O94782). Nature of the assay: Inhibitors of USP1/UAF1: Pilot qHTS (AID 504865).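 Further: rhodamine fluorescence freed from ubiquitin-rhodamine substrate followed over time; top concentration of the series differs between compounds; on the % scale 0 is the no-effect control and ±100 the full control effect; nearly all actives have a fitted effect of over 35% in size.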 The following applies: purified USP1/UAF1, Ub-rhodamine cleavage fluorescence; series mostly up to 54.9 µM. In outline: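 1nM USP1/UAF1 + cpd, 15 min RT; start w/ Ub-Rho 150nM final; kinetic FL 480/540 nm, 6 reads q60 s. Buffer 50mM HEPES pH 7.8, 0.5mM EDTA, 1mM TCEP, 0.01% Tween-20, 0.1 mg/ml BSA.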
Chain of Ubiquitin carboxyl-terminal hydrolase 1 (Homo sapiens) (O94782 whole entry, looked up): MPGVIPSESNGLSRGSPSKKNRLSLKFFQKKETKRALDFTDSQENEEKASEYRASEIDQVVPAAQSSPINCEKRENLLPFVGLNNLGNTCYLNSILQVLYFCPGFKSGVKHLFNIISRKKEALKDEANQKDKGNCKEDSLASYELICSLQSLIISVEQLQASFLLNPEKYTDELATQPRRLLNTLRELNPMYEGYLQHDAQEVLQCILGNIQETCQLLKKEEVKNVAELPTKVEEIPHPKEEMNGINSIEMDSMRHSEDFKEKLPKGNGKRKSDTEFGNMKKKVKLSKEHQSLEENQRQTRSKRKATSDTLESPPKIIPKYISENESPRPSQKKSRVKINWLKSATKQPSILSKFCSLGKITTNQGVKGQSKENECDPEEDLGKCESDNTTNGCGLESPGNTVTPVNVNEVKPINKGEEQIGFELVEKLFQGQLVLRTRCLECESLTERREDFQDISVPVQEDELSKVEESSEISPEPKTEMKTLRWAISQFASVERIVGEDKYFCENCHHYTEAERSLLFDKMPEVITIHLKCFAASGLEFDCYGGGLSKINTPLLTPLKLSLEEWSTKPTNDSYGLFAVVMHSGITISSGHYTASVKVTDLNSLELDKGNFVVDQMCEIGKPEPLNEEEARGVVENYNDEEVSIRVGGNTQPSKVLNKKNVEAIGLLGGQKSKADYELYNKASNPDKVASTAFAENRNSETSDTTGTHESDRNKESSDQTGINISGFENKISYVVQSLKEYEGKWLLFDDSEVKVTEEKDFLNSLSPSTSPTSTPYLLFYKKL

A short description of assay [13]: Primary qHTS for small molecule stabilizers of the endoplasmic reticulum resident proteome: Secreted ER Calcium Modulated Protein (SERCaMP) assay (AID 1508630). Further: on the % scale 0 is the no-effect control and ±100 the full control effect. The following applies: SH-SY5Y GLuc-SERCaMP (Gaussia luciferase released on ER calcium loss) secretion, thapsigargin, luminescence; series mostly up to 38.4 µM. In outline:
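GLuc-SERCaMP-expressing SH-SY5Y cells, pretreated 16 h with compound, are challenged with thapsigargin to empty ER calcium stores; after 4 h, coelenterazine is added directly to the medium and luminescence is imaged.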

Assay [14] addresses Lysosomal acid glucosylceramidase (Homo sapiens) (UniProt P04062). Description: Glucocerebrosidase-p2 (AID 348; in the data active means potency below about 10 µM; further: potency means the concentration at half of the fitted maximal effect). The settings on record: purified GBA, blue fluorogenic substrate, 40 min. In outline: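 Compounds titrated from 0.6 nM upwards against 0.2 nM enzyme in pH 5.9 citric acid/KH2PO4, taurocholate, tween-20; blue fluorogenic substrate 80 uM, 40 min room temperature, stopped and read Ex 365/Em 440 for AC50.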

Assay [15] addresses Glucocorticoid receptor (Homo sapiens) (UniProt P04150). Description: GR-GFP Redistribution (AID 450;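 active means compounds whose dose series gives a full or clear partial fitted curve of increased nuclear translocation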; further: potency means the concentration at half of the fitted maximal effect). The settings on record: U2OS GR-GFP nuclear translocation, laser cytometry, 2 h.
Assay [16] is described as follows: qHTS Assay for Identification of Small Molecule Agonists for Hypoxia Response Element Signaling Pathway (AID 914; active means well fitted activation curve with a large enough effect in the signal ratio, with a control signal flat, not every such curve was filed as active; the % refers to the signal ratio; further: potency means the concentration at half of the fitted maximal effect). The following applies: ME-180 (cervical carcinoma) HRE-bla reporter, beta-lactamase ratio, CoCl2, 17 h; activation: stronger effect = higher value. In outline:
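HRE-bla ME-180 cells, overnight plating in Opti-MEM with 0.5% dialyzed FBS; cpd titration + EC50 CoCl2, 17 h, 37 degrees Celsius; CCF4 2.5 h RT; 460/530 nm ratio; AC50.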

Where [17] appears, read: measured here: cell count channel max response.
Setting [18] is: measured here: lipid channel max response.

Inconclusive results are not listed. Calls of active or inactive are those of the source. Unless noted, the call rests on the fitted dose curve; in most records, active means well fitted curve in the direction sought with a large enough effect; inconclusive means small, poorly fitted or top-dose-only effect, or another doubt; inactive means no such curve, though single readings can be large; an effect the other way counts as inactive or inconclusive. Where only a bound is given, the exact number is not on record here.

Chain of Glucocorticoid receptor (Homo sapiens) (P04150 whole entry, looked up, the tested form may be a part): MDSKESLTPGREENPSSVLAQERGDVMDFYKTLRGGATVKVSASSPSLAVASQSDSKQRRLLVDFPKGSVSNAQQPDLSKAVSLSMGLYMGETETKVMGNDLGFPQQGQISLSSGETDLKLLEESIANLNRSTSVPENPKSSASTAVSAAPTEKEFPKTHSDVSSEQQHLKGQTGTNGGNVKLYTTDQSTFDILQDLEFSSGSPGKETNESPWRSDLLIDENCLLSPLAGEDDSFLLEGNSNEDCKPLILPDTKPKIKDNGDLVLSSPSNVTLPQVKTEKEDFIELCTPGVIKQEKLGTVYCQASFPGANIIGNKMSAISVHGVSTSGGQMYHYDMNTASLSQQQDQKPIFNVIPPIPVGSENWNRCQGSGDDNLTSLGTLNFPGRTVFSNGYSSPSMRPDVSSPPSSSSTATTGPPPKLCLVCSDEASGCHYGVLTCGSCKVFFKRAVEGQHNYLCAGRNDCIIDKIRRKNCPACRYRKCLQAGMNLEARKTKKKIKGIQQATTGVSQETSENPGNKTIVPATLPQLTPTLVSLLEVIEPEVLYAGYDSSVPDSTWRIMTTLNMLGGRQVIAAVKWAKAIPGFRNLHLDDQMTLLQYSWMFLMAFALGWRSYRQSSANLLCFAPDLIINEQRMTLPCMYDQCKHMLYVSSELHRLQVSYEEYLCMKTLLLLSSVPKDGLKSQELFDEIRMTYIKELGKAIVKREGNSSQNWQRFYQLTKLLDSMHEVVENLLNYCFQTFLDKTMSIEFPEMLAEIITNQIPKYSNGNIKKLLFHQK
Chain of Dual specificity protein kinase CLK4 (Homo sapiens) (Q9HAZ1 whole entry, looked up): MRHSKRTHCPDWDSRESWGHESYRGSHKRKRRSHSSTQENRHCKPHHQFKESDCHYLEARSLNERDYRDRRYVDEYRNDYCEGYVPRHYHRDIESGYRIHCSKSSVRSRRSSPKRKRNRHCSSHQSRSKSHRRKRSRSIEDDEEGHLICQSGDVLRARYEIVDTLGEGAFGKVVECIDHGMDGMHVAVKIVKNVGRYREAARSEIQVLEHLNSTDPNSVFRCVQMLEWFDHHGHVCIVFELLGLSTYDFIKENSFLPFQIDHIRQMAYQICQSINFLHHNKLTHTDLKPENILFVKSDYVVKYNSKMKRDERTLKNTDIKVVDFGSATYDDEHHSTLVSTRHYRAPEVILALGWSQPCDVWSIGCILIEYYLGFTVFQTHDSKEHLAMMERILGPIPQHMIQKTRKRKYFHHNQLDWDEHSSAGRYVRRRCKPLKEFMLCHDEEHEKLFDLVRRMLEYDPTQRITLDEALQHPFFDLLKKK
Chain of Lysosomal acid glucosylceramidase (Homo sapiens) (P04062 whole entry, looked up): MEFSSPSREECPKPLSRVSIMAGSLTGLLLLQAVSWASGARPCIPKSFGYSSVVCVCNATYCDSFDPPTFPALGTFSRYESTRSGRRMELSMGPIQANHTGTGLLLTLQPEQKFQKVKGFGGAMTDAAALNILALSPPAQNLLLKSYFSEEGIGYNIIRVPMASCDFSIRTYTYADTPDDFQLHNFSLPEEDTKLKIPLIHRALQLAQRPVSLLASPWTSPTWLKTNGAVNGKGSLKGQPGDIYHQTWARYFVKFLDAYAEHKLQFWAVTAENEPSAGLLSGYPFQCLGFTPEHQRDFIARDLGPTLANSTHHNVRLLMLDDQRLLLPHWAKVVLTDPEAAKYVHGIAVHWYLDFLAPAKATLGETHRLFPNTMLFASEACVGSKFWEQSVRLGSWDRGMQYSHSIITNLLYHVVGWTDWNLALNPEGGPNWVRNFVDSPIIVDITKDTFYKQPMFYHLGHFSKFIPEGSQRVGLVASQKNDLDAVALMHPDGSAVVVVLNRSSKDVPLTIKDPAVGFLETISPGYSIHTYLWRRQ
Chain of 3',5'-cyclic-AMP phosphodiesterase 4B (Homo sapiens) (Q07343 whole entry, looked up): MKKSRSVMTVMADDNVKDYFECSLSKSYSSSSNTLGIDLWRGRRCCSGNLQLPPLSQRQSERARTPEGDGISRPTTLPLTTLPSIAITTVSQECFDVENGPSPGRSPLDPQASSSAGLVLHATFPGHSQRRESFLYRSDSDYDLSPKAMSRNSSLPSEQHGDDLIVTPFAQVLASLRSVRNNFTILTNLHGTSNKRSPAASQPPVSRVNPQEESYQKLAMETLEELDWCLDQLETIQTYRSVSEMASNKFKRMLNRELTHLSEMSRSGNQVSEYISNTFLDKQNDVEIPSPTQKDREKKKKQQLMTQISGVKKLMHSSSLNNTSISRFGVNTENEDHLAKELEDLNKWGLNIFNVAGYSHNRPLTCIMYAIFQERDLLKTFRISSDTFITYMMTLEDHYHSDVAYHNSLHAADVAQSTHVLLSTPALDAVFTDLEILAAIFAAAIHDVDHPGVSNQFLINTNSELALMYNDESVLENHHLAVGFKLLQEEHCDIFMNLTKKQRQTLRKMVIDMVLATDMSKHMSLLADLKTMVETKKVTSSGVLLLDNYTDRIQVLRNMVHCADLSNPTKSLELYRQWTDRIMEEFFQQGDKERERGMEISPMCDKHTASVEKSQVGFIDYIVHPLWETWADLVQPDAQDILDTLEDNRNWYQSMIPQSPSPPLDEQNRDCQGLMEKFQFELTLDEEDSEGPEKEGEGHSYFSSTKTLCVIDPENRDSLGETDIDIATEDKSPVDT
Chain of Cytochrome P450 1A2 (Homo sapiens) (P05177 whole entry, looked up): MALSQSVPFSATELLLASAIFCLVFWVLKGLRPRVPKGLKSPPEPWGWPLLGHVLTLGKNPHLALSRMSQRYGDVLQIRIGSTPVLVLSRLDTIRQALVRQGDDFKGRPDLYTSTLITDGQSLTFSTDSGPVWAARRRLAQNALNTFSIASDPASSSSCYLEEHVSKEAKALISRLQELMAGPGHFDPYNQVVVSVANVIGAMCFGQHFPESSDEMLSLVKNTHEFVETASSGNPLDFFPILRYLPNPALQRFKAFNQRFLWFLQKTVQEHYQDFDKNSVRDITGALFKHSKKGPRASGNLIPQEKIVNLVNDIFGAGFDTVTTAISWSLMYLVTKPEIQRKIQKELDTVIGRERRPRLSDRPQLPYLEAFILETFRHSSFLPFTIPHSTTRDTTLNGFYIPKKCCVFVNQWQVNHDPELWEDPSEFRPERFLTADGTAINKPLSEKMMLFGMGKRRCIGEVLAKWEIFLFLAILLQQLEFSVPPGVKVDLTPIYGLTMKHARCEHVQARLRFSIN
Chain of Cytochrome P450 3A4 (Homo sapiens) (P08684 whole entry, looked up): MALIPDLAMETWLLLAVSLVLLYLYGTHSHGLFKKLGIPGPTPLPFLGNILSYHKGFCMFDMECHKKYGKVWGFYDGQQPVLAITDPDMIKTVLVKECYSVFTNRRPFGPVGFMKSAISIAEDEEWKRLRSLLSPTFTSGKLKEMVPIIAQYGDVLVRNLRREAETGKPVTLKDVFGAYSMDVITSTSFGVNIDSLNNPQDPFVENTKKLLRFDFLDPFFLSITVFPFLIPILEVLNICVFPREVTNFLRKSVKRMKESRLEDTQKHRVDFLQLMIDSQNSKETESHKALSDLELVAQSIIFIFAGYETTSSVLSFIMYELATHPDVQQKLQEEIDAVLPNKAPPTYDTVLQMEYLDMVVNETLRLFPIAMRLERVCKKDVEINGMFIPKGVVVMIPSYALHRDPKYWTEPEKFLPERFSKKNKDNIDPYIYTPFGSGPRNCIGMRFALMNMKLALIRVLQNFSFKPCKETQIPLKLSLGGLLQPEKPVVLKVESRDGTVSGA

For the compound `COc1ccccc1-c1cncnc1NCCNC(C)=O`, the activity change, negative = inhibition in assay [1] was -8.57% (inactive); in assay [3], 1.19% (inactive); in assay [9] it was 0.0705% (inactive). The Potency entry in assay [2], in [7], in assay [8], in assay [10], in assay [11] and in [12] was “inactive” throughout. Further, the Potency result in assay [13] was “inactive”. Further, the activity, negative = inhibition in [4] was 2.82% (inactive). Further, the Potency in assay [5] is > 46 µM (inactive). The compound was classed as inactive in [6]. The max response came to 19.9% in [9] (setting [17]) and 19% in assay [9] (setting [18]).
Turning to `CC(=O)NCCNc1nc(-c2cccnc2)nc2ccccc12`, the Potency in assay [14] is > 11.4 µM (inactive); in assay [15], > 46 µM (inactive); in [5], > 46 µM (inactive); in assay [10], 25.1 µM (active); in assay [11], 14.1 µM (active). Moreover, the values for the activity change, negative = inhibition in assay [1], in [3] and in [9] were 5.7% (inactive), 0.668% (inactive) and 5.64% (inactive), respectively. Further, in assay [4], the activity, negative = inhibition is 1.25% (inactive). In [6], the compound was classed as inactive. Further, the Potency entry in assay [7], in assay [12] and in assay [13] was “inactive” in each case. Further, the max response in assay [9] (setting [17]) is 21.4%; in assay [9] (setting [18]), 27.2%.
Consider `COc1ccc(-c2nc3cnc(N4CCOCC4)nc3n(C3CC3)c2=O)cc1`, for which the Potency in [14] is > 11.4 µM (inactive); in assay [15], > 9.22 µM (inactive); in assay [5] it was > 46 µM (inactive). Also, the activity change, negative = inhibition in assay [1] was 3.24% (inactive); in assay [9], 1.26% (inactive). The outcome in [6] was inactive. Moreover, the results for the max response in assay [9] (setting [17]) and in assay [9] (setting [18]) were 9.72% and 11.8%, respectively. In addition, the Potency entry in [10], in assay [11], in assay [12] and in [13] was “inactive” each time.
With `CNc1nc(-c2ccc3c(c2)OCO3)nc2ccccc12`, the Potency is 11.4 µM (inactive) in [14]; > 46 µM (inactive) in assay [15]; > 46 µM (inactive) in [5]; 14.1 µM (active) in [10]; 28.2 µM (active) in assay [11]. Besides, the activity change, negative = inhibition in [1] was 28.9% (inactive); in assay [3], 1.91% (inactive); in assay [9], -5.22% (inactive). Besides, the activity, negative = inhibition in [4] was -1.35% (inactive). Moreover, in [6], the call was inactive. For the same compound, the Potency entry in [7], in [12] and in assay [13] was “inactive” each time. Besides, the max response in assay [9] (setting [17]) is 2.96%; in assay [9] (setting [18]), -1.26%.
With `COc1ncc2nc(-c3ccc(F)cc3)c(=O)n(C)c2n1`, the Potency in assay [14] is > 11.4 µM (inactive); in [2] it was 0.501 µM (active); in assay [15], > 9.22 µM (inactive); in assay [5] it was > 46 µM (inactive); in [16], 3.16 µM (active). The compound was classed as inactive in assay [6]. The Potency entry in assay [7], in [8], in [10], in assay [11], in assay [12] and in [13] was “inactive” each time. In addition, in assay [9], the activity change, negative = inhibition was 7.5% (inactive). Further, the max response in assay [9] (setting [17]) was 17.8%; in [9] (setting [18]), 25.2%.
`COc1cccc(Nc2ncc3ncc(=O)n(CCc4ccccc4)c3n2)c1`: the Potency in assay [14] was > 11.4 µM (inactive); in assay [15], > 9.22 µM (inactive); in assay [5], > 46 µM (inactive); in assay [10] it was 0.1 µM (active); in [11], 0.282 µM (active). Moreover, the activity change, negative = inhibition is 4.6% (inactive) in assay [3] and -5.96% (inactive) in assay [9]. Moreover, the activity, negative = inhibition in [4] is -3.68% (inactive). Moreover, the call in assay [6] was inactive. Besides, the max response was -10.9% in assay [9] (setting [17]) and -19.1% in [9] (setting [18]). The Potency result in assay [12] and in assay [13] was “inactive” in each case.

For the origin of these results see PubChem BioAssay (NCATS).
